Source: PubChem BioAssay AID646 (Vanderbilt High Throughput Screening Facility, 2007)
Hit rate of the full screen: of about 1,900 compounds, about 15 (0.8%) were called active. Rule as the data show it: active = luminescence above about 3900; inactive = the rest. Only a sample is shown.

The compounds below were run against D(1A) dopamine receptor (Homo sapiens) (UniProt P21728) (assay: D1 receptor agonism without dopamine, confirmation, mechanism study for D1 allosteric modulator project, cell-based, HEK293 D1, CRE-luciferase, secondary assay 1 (AID 646)). Details: no dopamine, at 10 µM, active compounds read high.
D(1A) dopamine receptor (Homo sapiens), sequence (P21728 whole entry, looked up): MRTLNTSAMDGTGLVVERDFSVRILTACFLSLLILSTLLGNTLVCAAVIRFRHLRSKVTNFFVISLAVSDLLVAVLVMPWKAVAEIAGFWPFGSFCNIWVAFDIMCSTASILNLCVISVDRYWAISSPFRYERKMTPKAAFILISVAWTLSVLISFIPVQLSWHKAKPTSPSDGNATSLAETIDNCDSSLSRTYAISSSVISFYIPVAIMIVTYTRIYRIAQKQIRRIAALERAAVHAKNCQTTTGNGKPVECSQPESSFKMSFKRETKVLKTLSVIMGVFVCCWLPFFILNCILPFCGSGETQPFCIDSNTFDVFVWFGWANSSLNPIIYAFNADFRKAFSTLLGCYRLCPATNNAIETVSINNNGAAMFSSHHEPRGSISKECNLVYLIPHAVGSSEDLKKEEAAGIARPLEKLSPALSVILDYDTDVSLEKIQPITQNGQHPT

luminescence, inactive:
c1ccc(COc2nsnc2N2CCOCC2)cc1 1550
CCc1cc(=O)oc2cc(OCC(=O)N3CCCc4ccccc43)ccc12 1680
Cn1c(/C(C#N)=C2/CCCCCN2)nc2ccccc21 1800
COc1ccc(Nc2oc(-c3ccccc3Cl)nc2C#N)cc1 1750
CCOc1cc(C(=O)N2CCc3cc(OC)c(OC)cc3C2)ccc1OC(F)F 2710
CCOc1ccc(Nc2oc(Cc3ccccc3)nc2C#N)cc1 1910
CCOc1ccccc1C1CC(c2ccccc2)Nc2nc(N)nn21 (stereo not drawn) 1700
Cc1cc(C(F)(F)F)nn1-c1nc(-c2ccco2)cc(C(F)(F)F)n1 1710
c1ccc(-c2nnc3n2NC(c2ccc4c(c2)OCO4)S3)cc1 (stereo not drawn) 1610
CCOC(=O)c1cc2n(c1C)-c1ccccc1C2=O 1720
CCSc1nc(C)nc2c1oc1ccccc12 1590
CCCc1nc(N)nc2c1C(=O)CC(C)(C)C2 1560
CCOc1ccc(Cn2c(SCCCCC#N)nc3c2c(=O)n(C)c(=O)n3C)cc1OCC 1460
CC1CCN(c2nc3c(c(=O)[nH]c(=O)n3C)n2CCCc2ccccc2)CC1 1410
Cc1ccc(-c2nn(-c3ccccc3)cc2CN(Cc2ccccc2)C(=O)CCC(=O)O)o1 1420
CC(C)n1c(C(O)c2ccccc2)nc2ccccc21 (stereo not drawn) 1600
CCCn1c(=O)c2[nH]c(C3CCCC3)nc2n(CCC)c1=O 1560
Nc1ccc(S(=O)(=O)NC(=O)c2ccccc2)cc1 1560
O=c1cc(-c2ccccc2)nc(N2CCCCC2)[nH]1 1600
COC(=O)c1ccccc1NC(=O)C1CCN(S(=O)(=O)c2cc(OC)ccc2OC)CC1 1480
Cn1c(=O)c2cn(-c3cccc4ccccc34)cc2n(C)c1=O 1650
COc1ccc(-n2c(Cc3cccn3C)nnc2SCC(=O)Nc2cc(C)cc(C)c2)cc1 1500
COc1ccc(CCNC(=O)c2cc3sccc3n2C)cc1OC 1640
COc1ccc(-c2nnn(Cc3nc(N)nc(N4CCCCC4)n3)n2)cc1 1520
CN1CCN(CC(O)COCc2ccc3c(c2)OCO3)CC1 (stereo not drawn) 1670
COc1ncnc2sc3c(c12)CCCC3 1600
CC(C)C1C2=C(CC(C)(C)CC2=O)ON1c1ccccc1 (stereo not drawn) 1810
COC(=O)C(C)C1Sc2ccccc2NC1=O (stereo not drawn) 1730
N#Cc1c(N)sc2c1CCN(C(=O)OCc1ccccc1)C2 1760
CC(=O)OC(C)C[N+](C)(C)C (stereo not drawn) 1390
O=C(CSc1nnc2scc(-c3ccc(F)cc3)n12)NCc1ccco1 1730
COc1ccc(CCNc2ncnc3nc[nH]c23)cc1OC 1540
CCOc1ccc2[nH]c(=O)c(C(c3nnnn3CCOC)N3CCOCC3)cc2c1 (stereo not drawn) 1550
N#CCSc1nc2ccccc2c(=O)n1-c1ccccc1 1780
COC(=O)C1=C(C)NC2=C(C(=O)c3ccccc32)C1c1ccc(-c2ccc(C(=O)O)cc2)o1 (stereo not drawn) 1810
CCn1cc(C(=O)NCC2COc3ccccc3O2)c2cc(OC)c(OC)cc2c1=O (stereo not drawn) 1710
C/C(Cl)=C\Cn1c(Nc2cccc(C)c2)nc2c1c(=O)n(C)c(=O)n2C 1690
CN(C)c1nc(N)nc(CSc2nnnn2-c2cccc3ccccc23)n1 792
CCn1nc(C(=O)OCC(=O)N2c3ccccc3CC2C)c2ccccc2c1=O (stereo not drawn) 1520
CCC(=O)NC(=Nc1nc2ccccc2s1)NC(=O)CC 1420
CCOC(=O)c1cc(C)sc1NC(=O)C1CCC1 2190
COc1nc(NCc2ccc(Cl)cc2)nc(OC)n1 1580
COc1ccc(-c2nnco2)cc1OC 1540
CCOc1ccc2c(c1)cc(CN(C(=O)CC)C1CCCCC1)c1nnnn12 1650
CCn1c(=N)c(S(=O)(=O)c2ccc(F)cc2)cc2c(=O)n3ccccc3nc21 1820
Cn1c(=O)c2[nH]c(NCC3CCCO3)nc2n(-c2ccccc2)c1=O (stereo not drawn) 1520
O=C(NCc1ccccn1)c1ccc2nc(-c3ccco3)c(-c3ccco3)nc2c1 2040
CCn1ncc(C2=NOC(C(=O)Nc3ccccc3C(=O)OC)C2)c1C (stereo not drawn) 1280
COc1ccc(S(=O)(=O)N(C)CC(=O)Nc2ccc3c(c2)OCCO3)cc1OC 1540
CCOc1ccc(-c2nnn(CC(=O)N3CCN(c4ccc(OC)cc4)CC3)n2)cc1OCC 1540
CCCS(=O)(=O)N1CCC(C(=O)NCCc2ccc(OC)c(OC)c2)CC1 1810
Cc1ccc(C2CC(c3cccc(C)c3)n3nc(N)nc3N2)cc1 (stereo not drawn) 1850
CCCn1c(=NC(C)=O)c(C(=O)OCC)cc2c(=O)n3ccccc3nc21 1630
COc1ccc(S(=O)(=O)Nc2ccc(S(=O)(=O)N3CCCCC3)cc2)cc1OC 1540
CCOC(=O)/C=c1\s/c(=C\c2ccccc2OC)c(=O)n1CC(=O)N1CCOCC1 1600
FC(F)(F)c1cc(-c2ccco2)nc(N2CCOCC2)n1 1540
Cc1ccc(S(=O)(=O)c2c(N)n(C)c3nc4ccccc4nc23)cc1 1580
CC(=O)c1ccc(Oc2cc(C)nc(-n3nc(C)cc3C)n2)cc1 1560
CCCCc1c(O)nc2n(c1=O)CCS2 1610
CCNc1nc(NCC)nc(N(C)n2cnnc2)n1 1760
CCCSc1nc2c(c(=O)[nH]c(=O)n2C)n1CCc1ccccc1 1480
CCOc1cccc(-n2nnnc2-c2ccc(OC)cc2)c1 1540
COc1ccc(Nc2cc(C)nc(-n3nc(C)cc3C)n2)cc1 1750
